Source: PubChem BioAssay
The list is not random: actives were taken first. Their share in the collection is about 3.6%.
MazEF act: activators of E. coli MazEF toxin-antitoxin RNase; P0AE70; FAM/BHQ RNA-DNA oligo cleavage fluorescence, 5 h; activation, % at 20 µM; 350,000 tested, 0.32% active; AID 504720; in the data active = activation above about 50%
Anthrax LF inh2: inhibitors of Bacillus anthracis lethal factor protease. P15917. multiplex microsphere protease cleavage assay, LF. inhibition, % at 10 µM. 360,000 tested, 0.12% active. AID 588501; in the data active = inhibition above about 30%; inconclusive = no clear call, values can overlap the other calls
Autofluor counter: counter-screen for toxin protease inhibitors: compound fluorescence; compound autofluorescence counterscreen, microsphere flow cytometry; hits give high values; fluorescence intensity (test concentration not listed); 360,000 tested, 3.1% active; in the data active = fluorescence intensity above about 16000; inconclusive = no clear call, values can overlap the other calls
BoNT F protease: BoNT F light chain protease inhibition. 360,000 tested, 0.22% active. Multiplex microsphere protease cleavage assay, flow cytometry. inhibition, % at 10 µM; in the data active = inhibition above about 35%, passing the limit was not always enough; inconclusive = no clear call, values can overlap the other calls
BoNT-A LC inh2: blocks Botulinum neurotoxin A light chain protease; multiplex microsphere protease substrate cleavage, flow cytometry; inhibition, % at 10 µM; 360,000 tested, 0.17% active; in the data active = inhibition above about 30%; inconclusive = no clear call, values can overlap the other calls
BoNT-A LC CP1: inhibitors of Botulinum neurotoxin A light chain protease; inhibition, % at 10 µM; shares compounds with BoNT F protease; AID 602139; 720 tested, 3% active; multiplex microsphere protease assay, flow cytometry; in the data active = inhibition above about 32%
BoNT-F LC CP1: inhibitors of Botulinum neurotoxin F light chain protease; multiplex microsphere protease cleavage assay, flow cytometry; inhibition, % at 10 µM; AID 602140; 720 tested, under 10 active; shares compounds with BoNT F protease
Anthrax LF CP1: Bacillus anthracis lethal factor protease inhibition. 720 tested, under 10 active. shares compounds with BoNT F protease. inhibition, % at 10 µM. multiplex microsphere protease cleavage assay, LF. AID 602142
Each line names hits and unclear results; the compound was inactive in the other large screens (follow-up assays come after a bar, where shown). Unless noted, the rule behind the calls is not given here.

O=C(COC(=O)/C=C/c1ccco1)NCCN1C(=O)CSC1=O	none
C=CCn1c(SCC(=O)Nc2nc(C)cs2)nnc1C(CO)NC(=O)c1ccccc1 (stereo not given)	none | BoNT-A LC CP1 inactive | BoNT-F LC CP1 inactive | Anthrax LF CP1 inactive
Cc1cc(-c2c(C(=O)N3CCOCC3)c(C)nn2-c2ccccc2)no1	Anthrax LF inh2 34, BoNT F protease inconclusive | BoNT-A LC CP1 inactive | BoNT-F LC CP1 inactive | Anthrax LF CP1 inactive
CC(=O)NCc1ccc2[nH]c(C)cc2c1	none | BoNT-A LC CP1 inactive | BoNT-F LC CP1 inactive | Anthrax LF CP1 inactive
COc1cc2nc(/C=C/c3ccc(N(C)C)cc3)sc2cc1SC	BoNT-A LC inh2 39.4 | BoNT-A LC CP1 inactive | BoNT-F LC CP1 inactive | Anthrax LF CP1 inactive
Nc1nc(N)c(N=O)c(Nc2cccc(Cl)c2)n1	none (no result: MazEF act)
CCCCNC(=O)Cn1cnc([N+](=O)[O-])n1	BoNT F protease 40 | BoNT-A LC CP1 inactive | BoNT-F LC CP1 inactive | Anthrax LF CP1 inactive
COc1cccc(C(NC(C)=O)c2nc(-c3ccc(N(C)C)cc3)cs2)c1 (stereo not given)	none (no result: MazEF act)
CC1(C)Cc2c(C#N)c(SCC(=O)c3ccccc3)nc(N3CCOCC3)c2CS1	BoNT F protease 37 | BoNT-A LC CP1 inactive | BoNT-F LC CP1 inactive | Anthrax LF CP1 inactive
CCCCn1c(CN(Cc2ccccc2)Cc2ccccc2)nc2c1c(=O)n(C)c(=O)n2C	none
Cc1cc2ccccc2n1CCNC(=O)C1CCCC1	BoNT-A LC inh2 162.8 | BoNT-A LC CP1 inactive | BoNT-F LC CP1 inactive | Anthrax LF CP1 inactive
CCCCn1c(N)c(N(CC(C)C)C(=O)CCCc2cccs2)c(=O)[nH]c1=O	none
Cc1cc2cc(CNC(=O)CCC(=O)O)ccc2[nH]1	none | BoNT-A LC CP1 inactive | BoNT-F LC CP1 inactive | Anthrax LF CP1 inactive
CCC(C)(C)n1nnnc1C(c1cc2cc(C)cc(C)c2[nH]c1=O)N1CCN(C(=O)c2ccco2)CC1 (stereo not given)	none | BoNT-A LC CP1 inactive | BoNT-F LC CP1 inactive | Anthrax LF CP1 inactive
COc1cccc(C(=O)NCc2ccc3c(c2)OCO3)c1	BoNT F protease 35.9 | BoNT-A LC CP1 inactive | BoNT-F LC CP1 inactive | Anthrax LF CP1 inactive
COc1ccc(-c2ccnc(SCC(=O)c3ccc(Cl)cc3)n2)cc1	Anthrax LF inh2 37.6, BoNT F protease 70.0 | BoNT-A LC CP1 inactive | BoNT-F LC CP1 inactive | Anthrax LF CP1 inactive
COc1ccc(C(CC(=O)Nc2cc(C)ccn2)N2Cc3ccccc3C2=O)cc1 (stereo not given)	BoNT F protease 109.9 | BoNT-A LC CP1 inactive | BoNT-F LC CP1 inactive | Anthrax LF CP1 inactive
O=C(CSc1nnc(-c2cccc(Br)c2)o1)N1CCNC1=O	none
CC(C)CNS(=O)(=O)c1ccc(CCC(=O)NC2CCCCC2)cc1	Anthrax LF inh2 59 | BoNT-A LC CP1 inactive | BoNT-F LC CP1 inactive | Anthrax LF CP1 inactive
O=C(O)CC1(CC(=O)Nc2ccc(C(F)(F)F)cc2)CCCC1	BoNT F protease 39.8 | BoNT-A LC CP1 inactive | BoNT-F LC CP1 inactive | Anthrax LF CP1 inactive
NC(=O)NNC1=Nc2cccc3cccc1c23	none
Cc1ccc(C2(C(F)(F)F)NC(=O)N3CCCN=C3S2)cc1 (stereo not given)	none
COc1ccc(C(=O)NCc2ccc3c(c2)cc(C)n3C)cc1OC	BoNT-A LC inh2 92.3 | BoNT-A LC CP1 inactive | BoNT-F LC CP1 inactive | Anthrax LF CP1 inactive
CCc1c(C)sc(NC(=O)c2cc(C)on2)c1C#N	none
C[C@@H]1CN([C@H](C)CO)C(=O)CCCn2nncc2CO[C@H]1CN(C)S(C)(=O)=O	none
CCC(C)(C)n1nnnc1C(c1cc2cc(C)ccc2[nH]c1=O)N1CCCC1 (stereo not given)	Autofluor counter 21937, BoNT-A LC inh2 inconclusive | BoNT-A LC CP1 inactive | BoNT-F LC CP1 inactive | Anthrax LF CP1 inactive
CN(C)c1ccc(C(=O)N2CCNC(=O)C2CC(=O)Nc2ccc(F)cc2)cc1 (stereo not given)	none
CCOC(=O)N1CCN(Cc2nc3ccc([N+](=O)[O-])cc3c(=O)n2-c2ccccc2F)CC1	none
CCCCCCCCOc1ccc(C(=O)O)cc1	none
COc1cc(NC(=O)COc2ccc(-n3ccnc3)cc2)cc(OC)c1	none
COCCNC(=O)c1ccc(CS(=O)(=O)c2ccccc2C)o1	none
CCOC(=O)C(C(=O)OCC)c1c([N+](=O)[O-])c(=O)n2c3c(cccc13)CCC2	none
